Data reported in the supplement of paper PMC8975748.
Counter-ions that a name gives are not always drawn. ± gives the standard deviation of the averaged measurements.

Assays:
[1] = system: Saccharomyces cerevisiae BY4741 SeMeCo community; experiment: mean cell size (pixel area) (pixels); higher = larger cells; conditions: 10 µM; 24 h; SM minimal medium
In short: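 Mean cell pixel area per well was determined by automated confocal microscopy with Harmony analysis of paraformaldehyde-fixed cells. The cells, a Saccharomyces cerevisiae BY4741 community of four plasmids that each complement one auxotrophy and carry a fluorescent marker, were incubated for 24 h with drug at a final 10 µM in SM medium in 384-well plates. Numbers are averaged over 3 replicates. Same SeMeCo high-content imaging drug screen: Selleck FDA-approved drugs at 10 µM, 24 h in SM medium, 384-well plates, 3 replicates.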

[2] = system: Saccharomyces cerevisiae BY4741 SeMeCo community; experiment: z-score of prototroph abundance vs DMSO median; higher = larger share of this subpopulation than in DMSO controls; conditions: 10 µM; 24 h; SM minimal medium; subpopulation (auxotrophy): Prototroph
In short: (§1)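 Four plasmids, each restoring a single auxotrophy and encoding a distinct fluorescent protein, were carried by a Saccharomyces cerevisiae BY4741 community. After overnight growth to OD600 1.0 and dilution to 0.3, 70 µl per well was grown for 24 h in minimal SM medium on 384-well plates acoustically predosed with library drugs at 10 µM final. Following paraformaldehyde fixation, automated confocal microscopy was used, with single-auxotroph fluorescent strains defining thresholds and autofluorescence correction. Subpopulation abundance was then scored as a z-score against the vehicle-well median.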

[3] = system: Saccharomyces cerevisiae BY4741 SeMeCo community; experiment: z-score of subpopulation abundance vs DMSO median, subpopulation auxotrophic for M; higher = larger share of this subpopulation than in DMSO controls; conditions: 10 µM; 24 h; SM minimal medium; subpopulation (auxotrophy): M
In short: as §1

[4] = system: Saccharomyces cerevisiae BY4741 SeMeCo community; experiment: z-score of subpopulation abundance vs DMSO median, subpopulation auxotrophic for L; higher = larger share of this subpopulation than in DMSO controls; conditions: 10 µM; 24 h; SM minimal medium; subpopulation (auxotrophy): L
In short: as §1

[5] = system: Saccharomyces cerevisiae BY4741 SeMeCo community; experiment: z-score of subpopulation abundance vs DMSO median, subpopulation auxotrophic for U; higher = larger share of this subpopulation than in DMSO controls; conditions: 10 µM; 24 h; SM minimal medium; subpopulation (auxotrophy): U
In short: as §1

[6] = system: Saccharomyces cerevisiae BY4741 SeMeCo community; experiment: z-score of subpopulation abundance vs DMSO median, subpopulation auxotrophic for H; higher = larger share of this subpopulation than in DMSO controls; conditions: 10 µM; 24 h; SM minimal medium; subpopulation (auxotrophy): H
In short: as §1

[7] = system: Saccharomyces cerevisiae BY4741 SeMeCo community; experiment: z-score of subpopulation abundance vs DMSO median, subpopulation auxotrophic for LU; higher = larger share of this subpopulation than in DMSO controls; conditions: 10 µM; 24 h; SM minimal medium; subpopulation (auxotrophy): LU
In short: as §1

[8] = system: Saccharomyces cerevisiae BY4741 SeMeCo community; experiment: z-score of subpopulation abundance vs DMSO median, subpopulation auxotrophic for LM; higher = larger share of this subpopulation than in DMSO controls; conditions: 10 µM; 24 h; SM minimal medium; subpopulation (auxotrophy): LM
In short: as §1

[9] = system: Saccharomyces cerevisiae BY4741 SeMeCo community; experiment: z-score of subpopulation abundance vs DMSO median, subpopulation auxotrophic for HM; higher = larger share of this subpopulation than in DMSO controls; conditions: 10 µM; 24 h; SM minimal medium; subpopulation (auxotrophy): HM
In short: as §1

[10] = system: Saccharomyces cerevisiae BY4741 SeMeCo community; experiment: z-score of subpopulation abundance vs DMSO median, subpopulation auxotrophic for HU; higher = larger share of this subpopulation than in DMSO controls; conditions: 10 µM; 24 h; SM minimal medium; subpopulation (auxotrophy): HU
In short: as §1

[11] = system: Saccharomyces cerevisiae BY4741 SeMeCo community; experiment: z-score of subpopulation abundance vs DMSO median, subpopulation auxotrophic for UM; higher = larger share of this subpopulation than in DMSO controls; conditions: 10 µM; 24 h; SM minimal medium; subpopulation (auxotrophy): UM
In short: as §1

[12] = system: Saccharomyces cerevisiae BY4741 SeMeCo community; experiment: z-score of subpopulation abundance vs DMSO median, subpopulation auxotrophic for HL; higher = larger share of this subpopulation than in DMSO controls; conditions: 10 µM; 24 h; SM minimal medium; subpopulation (auxotrophy): HL
In short: as §1

[13] = system: Saccharomyces cerevisiae BY4741 SeMeCo community; experiment: z-score of subpopulation abundance vs DMSO median, subpopulation auxotrophic for HLU; higher = larger share of this subpopulation than in DMSO controls; conditions: 10 µM; 24 h; SM minimal medium; subpopulation (auxotrophy): HLU
In short: as §1

[14] = system: Saccharomyces cerevisiae BY4741 SeMeCo community; experiment: z-score of subpopulation abundance vs DMSO median, subpopulation auxotrophic for HLM; higher = larger share of this subpopulation than in DMSO controls; conditions: 10 µM; 24 h; SM minimal medium; subpopulation (auxotrophy): HLM
In short: as §1

[15] = system: Saccharomyces cerevisiae BY4741 SeMeCo community; experiment: z-score of subpopulation abundance vs DMSO median, subpopulation auxotrophic for HUM; higher = larger share of this subpopulation than in DMSO controls; conditions: 10 µM; 24 h; SM minimal medium; subpopulation (auxotrophy): HUM
In short: as §1

[16] = system: Saccharomyces cerevisiae BY4741 SeMeCo community; experiment: z-score of subpopulation abundance vs DMSO median, subpopulation auxotrophic for LUM; higher = larger share of this subpopulation than in DMSO controls; conditions: 10 µM; 24 h; SM minimal medium; subpopulation (auxotrophy): LUM
In short: as §1

[17] = system: Saccharomyces cerevisiae BY4741 SeMeCo community; experiment: z-score of subpopulation abundance vs DMSO median, subpopulation auxotrophic for HLUM; higher = larger share of this subpopulation than in DMSO controls; conditions: 10 µM; 24 h; SM minimal medium; subpopulation (auxotrophy): HLUM
In short: as §1

Compound	mean cell size [1]	z-score of prototroph abundance [2]	z-score of subpopulation abundance [3]	z-score of subpopulation abundance [4]	z-score of subpopulation abundance [5]	z-score of subpopulation abundance [6]	z-score of subpopulation abundance [7]	z-score of subpopulation abundance [8]	z-score of subpopulation abundance [9]	z-score of subpopulation abundance [10]	z-score of subpopulation abundance [11]	z-score of subpopulation abundance [12]	z-score of subpopulation abundance [13]	z-score of subpopulation abundance [14]	z-score of subpopulation abundance [15]	z-score of subpopulation abundance [16]	z-score of subpopulation abundance [17]
CN(C)CCCN1c2ccccc2CCc2ccc(Cl)cc21 [Clomipramine HCl]	12.55 ± 0.052	-0.93	0.54	-0.45	1.4	-0.49	0.32	-0.41	0.1	0.31	0.93	-0.45	-0.16	0.29	1.2	1.56	1.45
NC(=O)Cc1cccc(C(=O)c2ccccc2)c1N [Nepafenac]	12.3 ± 0.27	0.25	0.62	1.39	-1.24	-0.38	-0.55	1.58	0.5	-1.05	-0.53	0.69	0.04	-0.23	-0.01	0.29	0.1
NC(=O)c1ncn([C@@H]2O[C@H](CO)[C@@H](O)[C@H]2O)n1 [Ribavirin]	12.45 ± 0.12	-0.16	-0.5	-0.43	1.52	-0.52	0.48	-0.41	-0.41	0.42	0.53	-0.89	-0.19	-0.6	0.49	0.09	-0.37
COc1cc(O)c(C(=O)Nc2nc(C(=O)NCCN(C(C)C)C(C)C)cs2)cc1OC [Acotiamide hydrochloride]	12.4 ± 0.15	-0.4	-0.47	-0.26	0.89	0.42	0.52	-0.2	0.26	0.71	0.4	-0.16	0.19	0.13	0.54	-0.38	-0.39
Cc1cc(NS(=O)(=O)c2ccc(N)cc2)no1 [Sulfamethoxazole]	12.4 ± 0.24	-0.28	0.51	0.5	-0.2	-0.46	0.02	0.08	0.18	-0.16	0.65	0.5	1.04	-0.58	-0.13	-0.02	-0.41
CC#C[C@]1(O)CC[C@H]2[C@@H]3CCC4=CC(=O)CCC4=C3[C@@H](c3ccc(N(C)C)cc3)C[C@@]21C [Mifepristone]	12.3 ± 0.19	-1.1	0.43	1.02	-0.36	1.2	0.63	0.79	1.66	0.29	0.64	1.2	0.41	0.44	1.71	0.67	-0.67
Oc1c(I)cc(I)c2cccnc12 [Diiodohydroxyquinoline]	12.1 ± 0.48	-3.05	-0.3	0.99	2.25	2.75	3.93	0.38	2.21	2.97	0.65	2.9	4.17	2.46	1.2	2.87	1.67
COc1cc2c(cc1OC)C(=O)C(CC1CCN(Cc3ccccc3)CC1)C2 (stereo not drawn) [Donepezil]	12.14 ± 0.068	-0.18	1.61	0.86	-1.17	-0.21	0.06	0.51	0.52	-0.92	-0.49	0.47	-0.33	-0.14	-0.13	0.47	0.22
CCc1c(C)[nH]c2c1C(=O)C(CN1CCOCC1)CC2 (stereo not drawn) [Molindone hydrochloride]	12.2 ± 0.13	0.46	-0.61	0.73	-0.6	-0.43	-0.32	-0.16	-0.54	-0.73	-0.67	0.22	0.45	-0.03	-0.76	-0.28	0.04
CCOC(=O)C1=C(C)NC(C)=C(C(=O)OC)C1c1cccc([N+](=O)[O-])c1 (stereo not drawn) [Nitrendipine]	12.5 ± 0.13	0.18	-0.21	-1.96	1.29	-0.06	-0.48	-1.23	-0.08	1.51	0.62	-0.8	-0.48	-0.87	0.52	-1.36	-1.04
CC[C@H](C)C(=O)O[C@H]1CCC=C2C=C[C@H](C)[C@H](CC[C@@H]3C[C@@H](O)CC(=O)O3)[C@H]21 [Mevastatin]	11.6 ± 0.14	0.08	-0.77	-0.41	0.22	-0.21	0.06	-0.31	-0.1	0.2	0.52	–	0.15	-0.6	-0.29	-0.11	-0.71
O=C(NCCN1CCOCC1)c1ccc(Cl)cc1	12.4 ± 0.22	0.89	0.03	1.75	-0.52	–	0.18	1.06	-0.79	-1.32	–	-0.31	0.17	-0.28	-1.26	0.42	0.73
COc1ccc2cc(CCC(C)=O)ccc2c1 [Nabumetone]	12.5 ± 0.13	–	0.05	-1.25	0.54	-1.58	-0.78	-1.42	-0.96	-0.64	-0.41	-1.5	-0.94	-0.91	-0.22	-0.43	-1.51
CC1(C)S[C@@H]2[C@H](NC(=O)[C@H](N)c3ccccc3)C(=O)N2[C@H]1C(=O)O [Ampicillin sodium]	12.3 ± 0.15	0.8	-0.4	0.09	0.29	-0.9	0.12	-0.28	-0.71	0.1	–	-0.73	-0.42	-0.99	-0.12	-0.14	-0.67
